Results: the supplement of paper PMC12819154, “High-throughput peptide-centric local stability assay extends protein–ligand identification to membrane proteins, tissues and bacteria” (Nature Structural & Molecular Biology, 2025)

Compound: Nc1ncnc2c1ncn2[C@@H]1O[C@H](COP(=O)(O)OP(=O)(O)OP(=O)(O)O)[C@@H](O)[C@H]1O [adenosine 5'-triphosphate]
Experiment: log2 fold change of tryptic peptide abundance, ligand vs vehicle (limited proteolysis) (log2 ratio); higher = more trypsin-susceptible (destabilized)
Details: ligand concentration: 5 mM; sample: E. coli desalted lysate; replicate design: treated before aliquoting
Protocol: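 HT-PELSA: desalted E. coli K-12 BW25113 lysate (with 12 mM MgCl2) incubated with 5 mM ATP (pH 7) or water for 30 min at 25 C, then a 4 min trypsin pulse at 22 C. Peptides were quantified by DIA-MS (4 replicates). Value is the peptide log2 fold change (treated/control); negative = stabilized. Scale: negative = ligand-stabilized region.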
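Also: lysate desalted by size exclusion to strip endogenous ATP, peptide intensities built from DIA-NN precursor signals, and peptides missing any value discarded before comparison.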

Row | Target | log2 fold change
1 | UniProt P02916 (peptide sequence: ETTAQPEGER, peptide start residue: 161) | 0.465
2 | UniProt P39180 (peptide sequence: NLNGQNGTISLR, peptide start residue: 603) | 0.735
3 | UniProt P07395 (peptide sequence: GKGVAEGYK, peptide start residue: 746) | -0.76
4 | UniProt P33368 (peptide sequence: IINITSVHEHTPLPDASAYTAAK, peptide start residue: 135) | 0.894
5 | UniProt P08373 (peptide sequence: VNGNAGSFFKNPVVSAETAK, peptide start residue: 223) | 0.267
6 | UniProt P37908 (peptide sequence: RNQDMLLSVLDLEK, peptide start residue: 188) | -2.2
7 | UniProt P37005 (peptide sequence: IVDSQAHLEPATR, peptide start residue: 33) | -0.548
8 | UniProt P75915 (peptide sequence: VLGSLYYR, peptide start residue: 10) | 0.747
9 | UniProt P38035 (peptide sequence: APILLNGPTGAGK, peptide start residue: 209) | -1.38
10 | UniProt P22525 (peptide sequence: AGVLALNIQR, peptide start residue: 356) | -0.343
11 | UniProt P37749 (peptide sequence: YMSQDKIK, peptide start residue: 132) | -0.295
